A short description of experiment [1]: Cell Viability - N2a (AID 540).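 Also: plate controls were DMSO alone for no effect and tamoxifen control for full effect; nearly all actives have a fitted effect of over 45% in size.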 The settings on record: N2a mouse neuroblastoma cell viability; activity change, negative = cytotoxicity: at 92.2 µM (top of the series). Put shortly:
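Mouse neuroblastoma N2a cells, 1500/well, exposed to compounds 40 h at 37 °C in complete medium. Viability measured as cellular ATP by CellTiter-Glo luminescence; AC50 from Hill fits of concentration-response.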

A short description of experiment [2]: Cell Viability - NIH 3T3 (AID 541). Also: nearly all actives have a fitted effect of over 25% in size. Also: potency is read from the fitted curve at half-maximal effect.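 As to activity change, negative = cytotoxicity: plate controls were DMSO alone for no effect and tamoxifen positive control for full effect.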 Summed up: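 Mouse NIH 3T3 fibroblasts, 1000 cells/well, rested 5 hr at 37 °C, then exposed to compound for 40 hr at 37 °C in complete medium. Viability read as intracellular ATP by CellTiter-Glo luminescence; AC50 from Hill-equation fits of concentration-response data.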
Experiment [3] can be described thus: Cell Viability - HUV-EC-C (AID 542). Also: % is scaled to controls: 0 for no effect and ±100 for the full control effect; nearly all actives have a fitted effect of over 35% in size. Summed up:
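HUV-EC-C human vascular endothelial cells, 1000/well, exposed to compound for 40 hr at 37 °C in complete medium. Intracellular ATP was read by CellTiter-Glo luminescence. AC50 came from Hill-equation fits of concentration-response data.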

Experiment [4] is described as follows: Cell Viability - H-4-II-E (AID 543). Also: % is scaled to controls: 0 for no effect and ±100 for the full control effect; nearly all actives have a fitted effect of over 35% in size. Summed up: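 Rat hepatoma H-4-II-E cells, 1500 per well, treated 40 h at 37 °C in complete medium. Cellular ATP read by CellTiter-Glo luminescence; AC50 from Hill fits of concentration-response.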
Experiment [5] can be described thus: Cell Viability - SH-SY5Y (AID 544). Also: nearly all actives have a fitted effect of over 55% in size. Also: potency is read from the fitted curve at half-maximal effect. Summed up: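 SH-SY5Y human neuroblastoma cells (1500/well) incubated 5 h, then compound-treated 40 h at 37 °C in complete medium. Viability read as intracellular ATP by CellTiter-Glo luminescence after 20 min; AC50 from Hill-equation fits of qHTS concentration-response.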
Experiment [6] in a line: Cell Viability - Renal Proximal Tubule (AID 545).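 Also: 0% = DMSO only and -100% = 100 µM tamoxifen; nearly all actives have a fitted effect of over 40% in size.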 Summed up:
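Viability taken as intracellular ATP (CellTiter-Glo luminescence) after 40 hr, 37 °C compound treatment of primary proximal tubule cells from rat kidney, 1000 cells/well; Hill-equation fits of qHTS concentration-response data gave AC50.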

A short description of experiment [7]: Cell Viability - Mesenchymal (AID 546).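 Also: cells exposed to compound for 40 hours before reading; 0% = DMSO only and -100% = 100 µM tamoxifen.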 Summed up:
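AC50 values reflect the drop in intracellular ATP in a human kidney mesenchymal line derived from normal glomeruli. Treatment lasts 40 hr at 37 °C in complete medium, and the signal comes from CellTiter-Glo luminescence.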

Experiment [8] in a line: Cellular Toxicity (caspase-3) HepG2 (AID 654).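 Also: cells exposed to compound for 16 hours before reading; 0% = DMSO alone and 100% = caspase signal from 100 µM tamoxifen.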 Summed up: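 HepG2 cells (1500/well) were treated 16 h at 37 °C in complete medium, then caspase 3/7 activity was read by Caspase-Glo luminescence. Data were normalized to DMSO and 100 uM tamoxifen; AC50 came from Hill-equation fits of qHTS concentration-response.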
A short description of experiment [9]: Cellular Toxicity (caspase-3) Jurkat (AID 655).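 Also: cells exposed to compound for 16 h at 37 °C before reading.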 Summed up: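 Luminescent Caspase-Glo 3/7 read-out (20 min, room temperature) after 16 h compound treatment at 37 C of 5000 Jurkat cells per well. AC50 derived by Hill-equation fitting, scaled between DMSO basal and 100 uM tamoxifen stimulation.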
The nature of experiment [10]: Cellular Toxicity (caspase-3) HUV-EC-C (AID 656).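 Also: 0% = DMSO basal and 100% = 100 µM tamoxifen.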 Summed up: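 Luminescent Caspase-Glo 3/7 readout after 16 h, 37 °C compound exposure of HUV-EC-C endothelial cells, 1000 per well, complete medium. AC50 derived by Hill fitting, with DMSO as baseline and 100 uM tamoxifen as full activation.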
A short description of experiment [11]: Cellular Toxicity (caspase-3) SHSY5Y (AID 657). Put shortly: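 Luminescent Caspase-Glo 3/7 read-out, 1 hr room temperature, follows 16 hours of compound treatment of SH-SY5Y cells at 37 °C. Normalization: DMSO basal, 10 uM staurosporine as 100%; AC50 values from Hill-equation concentration-response fits.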
Experiment [12] can be described thus: Cellular Toxicity (caspase-3) BJ (AID 658).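 Also: 0% = DMSO basal and 100% = 10 µM staurosporine.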 Put shortly: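 Readout: Caspase-Glo 3/7 luminescence increase in BJ cells after 16 hr treatment at 37 °C. Staurosporine and tamoxifen served as positive controls; AC50 values came from Hill modelling of data normalized to DMSO and 10 uM staurosporine.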
The nature of experiment [13]: Cellular Toxicity (caspase-3) MRC-5 (AID 659).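 Also: 0% = DMSO basal and 100% = 10 µM staurosporine.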 Summed up: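 Concentration-dependent caspase 3/7 activation is measured in human normal lung fibroblasts (MRC-5) following 16-hour treatment. AC50 values come from standard Hill-equation modeling of luminescence normalized to DMSO and 10 uM staurosporine.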
Experiment [14] in a line: Cellular Toxicity (caspase-3) Mesangial (AID 660).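 Also: cells exposed to compound for 16 h before the caspase read.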 Put shortly: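 Human renal glomerular mesangial cells, 1000/well, 5 h at 37 C before 16 h compound treatment. Caspase-Glo 3/7 luminescence after 20 min; normalized to DMSO and 100 uM tamoxifen, AC50 from Hill fit.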
Experiment [15] can be described thus: Cellular Toxicity (caspase-3) SK-N-SH (AID 661).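 Also: 0% = DMSO basal and 100% = 10 µM staurosporine.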 Put shortly: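 Human SK-N-SH neuroblastoma cells, 1500/well, were exposed to compounds for 16 hours at 37 °C. Caspase-Glo 3/7 luminescence was normalized to DMSO (basal) and 10 uM staurosporine (100%), and AC50 came from a Hill fit.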
Experiment [16] in a line: Cellular Toxicity (caspase-3) H-4-II-E (AID 663).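 Also: cells exposed to compound for 16 hr before readout; 0% = DMSO basal and 100% = 100 µM tamoxifen.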 Put shortly:
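Apoptosis induction is scored as increased luminescence from caspase 3/7 substrate cleavage in rat hepatoma H-4-II-E cells exposed to compound for 16 hr. Activity is scaled between DMSO and 100 uM tamoxifen.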

Our source for the activity change, negative = cytotoxicity, Potency and outcome values is PubChem BioAssay (NCATS).

Each structure is given as a SMILES string. A number with no mark means an inactive call. Results filed as inconclusive are left out. The source made the active and inactive calls. Calls follow the shape of the dose curve; as a rule, active = well fitted curve in the direction sought with a large enough effect; inconclusive = small, poorly fitted or top-dose-only effect, or another doubt; inactive = no such curve, though single readings can be large; an effect the other way counts as inactive or inconclusive.

`Cc1cc(O)ccc1Cl`: the activity change, negative = cytotoxicity in experiment [1] is -7.18%. Further, the Potency result in experiment [2], in experiment [3], in [4], in experiment [5], in experiment [6] and in experiment [7] was “inactive” throughout. For the same compound, the compound was classed as inactive in experiment [8], in experiment [9], in experiment [10], in experiment [11], in experiment [12] and in experiment [13]. For the same compound, the result in experiment [14], in experiment [15] and in experiment [16] was inactive.
`CCCCCCCCc1ccc(O)cc1`: the activity change, negative = cytotoxicity in experiment [1] was -16.1%. Moreover, the Potency result in experiment [2], in experiment [3], in [4], in experiment [5], in experiment [6] and in [7] was “inactive” throughout. The result in experiment [8], in experiment [9], in experiment [10], in experiment [11], in experiment [12] and in experiment [13] was inactive. In addition, the compound was called inactive in [14], in experiment [15] and in [16].
For the compound `CCOP(=O)(NC(C)C)Oc1ccc(SC)c(C)c1` (stereo not given), in [1], the activity change, negative = cytotoxicity is -29.1%. Moreover, the Potency entry in [3], in experiment [4], in experiment [6] and in experiment [7] was “inactive” each time. Also, in experiment [5], the Potency was 12.6 µM (active). For the same compound, the compound was called inactive in experiment [8], in experiment [9], in [10], in [11], in [12] and in experiment [13]. In addition, the call in experiment [14], in [15] and in [16] was inactive.
For `CCCCC(CC)COC(=O)c1ccccc1C(=O)OCC(CC)CCCC` (stereo not given), the activity change, negative = cytotoxicity in [1] is -29.3%. Moreover, the Potency result in experiment [3], in experiment [4], in [5], in experiment [6] and in [7] was “inactive” in each case. Moreover, the result in [8], in experiment [9], in [10], in [11], in experiment [12] and in experiment [13] was inactive. Besides, the compound was classed as inactive in experiment [14], in experiment [15] and in experiment [16].
Regarding `C=CC(=O)NCNC(=O)C=C`, the activity change, negative = cytotoxicity in experiment [1] is 2.37%. Moreover, the Potency entry in experiment [2], in [3], in [4], in experiment [5], in experiment [6] and in experiment [7] was “inactive” throughout. Besides, the compound was classed as inactive in experiment [8], in experiment [9], in experiment [10], in experiment [11], in experiment [12] and in experiment [13]. The outcome in experiment [14], in experiment [15] and in [16] was inactive.
For `O=[N+]([O-])c1cc([N+](=O)[O-])c2ccccc2c1`, in experiment [1], the activity change, negative = cytotoxicity is -22.1%. Besides, the Potency result in experiment [2], in experiment [3], in [5], in experiment [6] and in experiment [7] was “inactive” each time. Besides, the result in [8], in experiment [9], in experiment [10], in experiment [11], in [12] and in experiment [13] was inactive. Besides, the outcome in [14], in experiment [15] and in experiment [16] was inactive.
On to `Nc1ccc(Cl)cc1N`, for which the Potency in [2] was 631 nM (active). Besides, the Potency entry in [3], in experiment [4], in [6] and in [7] was “inactive” in each case. In addition, the outcome in experiment [10], in experiment [11], in [12], in [13], in [14] and in experiment [15] was inactive. Further, the compound was called inactive in experiment [16].
